Some of the results follow. Calls of active or inactive are those of the source. Cut-off read from the data, not from the text of the source: active = inhibition above about 20%; inactive = the rest.
Target: Neuropeptide Y receptor type 1 (Homo sapiens) (UniProt P25929)
Test: NPY-Y1 receptor antagonists, selectivity check, counter-screen for NPY-Y2 antagonist project, cell-based (AID 1256);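 note: cells challenged with NPY then isoproterenol with cAMP sensed through a CNG channel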
Conditions: cell-based NPY-Y1 antagonism counterscreen; at 3.6 µM; hits give high values

Chain of Neuropeptide Y receptor type 1 (Homo sapiens) (P25929 whole entry, looked up): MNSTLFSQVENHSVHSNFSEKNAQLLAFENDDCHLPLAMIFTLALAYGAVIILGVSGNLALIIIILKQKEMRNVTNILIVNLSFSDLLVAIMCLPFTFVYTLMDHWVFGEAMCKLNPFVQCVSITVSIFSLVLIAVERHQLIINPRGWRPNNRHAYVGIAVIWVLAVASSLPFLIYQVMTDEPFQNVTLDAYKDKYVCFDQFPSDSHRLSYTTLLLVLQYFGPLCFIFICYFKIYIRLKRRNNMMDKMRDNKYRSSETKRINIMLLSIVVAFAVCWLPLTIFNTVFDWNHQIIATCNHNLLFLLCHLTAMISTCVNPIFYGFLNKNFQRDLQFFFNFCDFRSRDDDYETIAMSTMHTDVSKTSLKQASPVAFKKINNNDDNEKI

Compound	inhibition
N=c1n(Cc2ccc(Cl)cc2)c2ccccc2n1CC(O)c1ccco1 (stereo unspecified)	13.8% (inactive)
C=CCNCCCCOc1ccccc1	-1.26% (inactive)
COc1ccc(NC(=O)/C(Cl)=C(/Cl)S(=O)Cc2ccc(C)cc2)cn1 (stereo unspecified)	42.1% (active)
O=S(=O)(Cc1cc(Sc2ccccc2)nc(-c2ccccc2)n1)c1ccccc1	11.8% (inactive)
CCOC(=O)C(C)Sc1nc2ccccc2c(=O)n1CC1CCCCC1 (stereo unspecified)	7.75% (inactive)
COc1cccc(-c2ccc(C#N)c(SCC(=O)NCCc3ccc(Cl)cc3)n2)c1	9.97% (inactive)
Cc1ccc(CCC(=O)Nc2ncc(Cc3cc(Cl)ccc3Cl)s2)o1	18.8% (inactive)
CCCCC(O)(CCCC)C(=O)NN(C(=O)CCl)c1ccccc1	7.18% (inactive)
Cc1ccc(NC(=O)CN2CCC3(O)CCCCC3C2c2ccc3c(c2)OCO3)c(C)c1 (stereo unspecified)	5.96% (inactive)
O=C(Oc1ccccc1)Oc1ccc2c(c1)oc(=O)c1ccccc12	3.68% (inactive)
Cc1cccc(OCC(O)Cn2c(=N)n(CCN3CCOCC3)c3ccccc32)c1 (stereo unspecified)	4.2% (inactive)
Cc1ccc(C2=NN(C)c3nc4ccccc4n3C2)cc1	8.4% (inactive)
Cc1ccccc1OC(=O)Cn1c(C(F)(F)F)nc2ccccc21	7.05% (inactive)
COc1ccc(/C(N)=N/OC(=O)CCCc2ccccc2)cc1	6.54% (inactive)
c1ccc(-c2cc3c(NCC4COc5ccccc5O4)ncnc3s2)cc1 (stereo unspecified)	19.3% (inactive)
N#Cc1ccc(C(c2nnnn2CCc2ccccc2)N2CCCCCC2)cc1 (stereo unspecified)	7.96% (inactive)

Reference: PubChem BioAssay AID1256 (The Scripps Research Institute Molecular Screening Center, 2008)
